# Measurements taken from PubChem BioAssay AID720706 (Broad Institute, 2013).
# The campaign covered roughly 350,000 compounds. About 5,500 (1.6%) were called active.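 Rule for the calls: active = significant combined selectivity score with lowered wild-type GFP, culture density cut under 30%, mutant RFP and density less affected; inactive = any of these conditions unmet.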 Shown is part of a subset that was picked to be rich in actives.
# Assay: reduced GFP signal of wild-type E. coli, primary screen, bacterial rRNA inhibitor project, GFP/RFP fluorescence, OD600, single point (AID 720706)
# Details: E. coli WT GFP vs humanized-ribosome RFP mutants, 24 h; GFP signal change (wild-type ribosome): stronger effect = lower value, DMSO median 0, no signal -100; OD600 change: measured here: OD600 growth, DMSO median 0, no signal -100; RFP signal change: measured here: RFP humanized mutant strains, DMSO median 0, no signal -100, concentration not given here
Compound,GFP signal change (wild-type ribosome),OD600 change,RFP signal change
O=C1NCCOCc2cn(nn2)CC[C@@H]1Cc1ccccc1,4.08% (inactive),6.55%,-0.105%
Cc1ccc(C(=O)N2CCCc3ccccc32)c(Cl)c1,-20.5% (inactive),-35.7%,-12.1%
CSc1nc(-c2ccco2)nn1C(=O)c1ccccc1Cl,-25.9% (active),-15.3%,0.841%
O=C(NCCc1ccccc1)c1c[nH]c2ccc(F)cc2c1=O,-31.8% (active),-19.6%,-3.4%
C[C@@H]1CN([C@H](C)CO)C(=O)c2cc(NC(=O)NC3CCCCC3)ccc2O[C@H]1CN(C)C(=O)Nc1ccccc1,5.36% (inactive),10.1%,2.7%
Nc1ccccc1Sc1ccc(C(F)(F)F)cc1[N+](=O)[O-],-36.7% (active),-4.9%,-9.75%
CN(C)CCn1c(=S)[nH]c2ccc(Cl)cc2c1=O,5.19% (inactive),0.375%,2.03%
COc1cccc(C(NC(C)=O)c2nc(-c3cnc4ccccc4c3)cs2)c1 (stereo unspecified),1.07% (inactive),7.87%,-4.72%
CCCC#Cc1ccc([C@H]2[C@H]3CN(C(=O)Nc4cc(F)ccc4F)CC(=O)N3[C@H]2CO)cc1,-18.4% (inactive),-50.2%,11.1%
CC(C)NC(=O)Nc1ccc2c(c1)CC(=O)N([C@@H](C)CO)C[C@@H](C)[C@H](CN(C)Cc1ccc(C(F)(F)F)cc1)O2,2.02% (inactive),-34.5%,-0.097%
CO[C@@H]1CN(C)C(=O)c2ccc(NC(=O)NC(C)C)cc2OC[C@@H](C)N(C)C[C@H]1C,2.58% (inactive),9.18%,2.18%
N#Cc1ccc(-c2ccc(C3[C@@H]4CN(S(=O)(=O)c5cccc(Cl)c5)C[C@H]3N4)cc2)cc1 (stereo partly specified),-35.6% (inactive),-51%,-3.29%
Cc1ccc(C)c(NC(=O)c2cc(-c3cc(C)cc(C)c3O)n[nH]2)c1,-26.5% (active),-6.64%,-4.96%
Cc1ccnc(NC(=O)CNC(=O)c2ccccc2)c1,0.565% (inactive),1.47%,0.604%
CC(=O)Nc1ccc(S(=O)(=O)N2CCN(c3ccc([N+](=O)[O-])c(NCCN4CCOCC4)c3)CC2)cc1,-2.32% (inactive),3%,1.54%
C/C=C/c1ccc2c(c1)[C@H]1[C@H](CCN1S(=O)(=O)c1cn(C)cn1)[C@H](CO)N2,13.7% (inactive),27.2%,4.63%
C[C@@H]1CN([C@H](C)CO)C(=O)c2cc(C#CCN(C)C)cnc2O[C@H]1CN(C)C(=O)NC1CCCC1,3.54% (inactive),11.4%,-1.39%
CC(C)NC(=O)N1CCCCN2[C@H](CO)[C@H](c3ccc(C#C[C@H](C)O)cc3)[C@H]2C1,5.37% (inactive),11.9%,2.67%
COc1ccc(-c2cc(=O)oc3cc(OC(C)C(=O)Nc4ccc(CN5CCOCC5)cc4)ccc23)cc1 (stereo unspecified),-20% (active),-14.2%,3.54%
O=C(NC(=S)Nc1ccc(Cl)cc1Cl)C1CC1,-7.95% (inactive),-11.5%,2.17%
CCOC(=O)c1ccn(S(=O)(=O)c2ccc(C)cc2)c1-c1ccccc1,-4.05% (inactive),-26.5%,-5.7%

Compound,GFP signal change (wild-type ribosome),OD600 change,RFP signal change
CN1c2ccc(Br)cc2[C@H]2[C@H](CCN2S(=O)(=O)c2ccc(F)cc2)[C@@H]1CO,-56.1% (inactive),-75.9%,-12.6%
COc1cccc(CCNC(=O)c2cccc(NC(=O)C3=C(C)OCCS3)c2)c1,-25.3% (inactive),-16.5%,-2.22%
CC(C)CNc1ncnc2c1cnn2Cc1ccc(Cl)cc1,-36.1% (active),-17.1%,-0.858%
C[C@H]1CN([C@@H](C)CO)C(=O)Cc2cc(NC(=O)Cc3ccccc3)ccc2O[C@H]1CN(C)S(=O)(=O)c1ccc(Cl)cc1,6.12% (inactive),0.505%,-2.09%
Cc1ccccc1S(=O)(=O)NC(=O)C1(C)CCN1C(=O)C1(c2ccccc2)CCCC1 (stereo unspecified),-6.4% (inactive),0.03%,-0.676%
CCNC(=O)[C@H]1[C@H](CO)[C@H]2Cn3c(ccc(C4=CCCC4)c3=O)[C@@H]1N2S(=O)(=O)c1cn(C)cn1,2.88% (inactive),2.51%,-2.3%
O=C(Nc1ccccc1F)N1CC(=O)N2[C@H](C1)[C@H](c1ccc(C#Cc3ccc(F)cc3)cc1)[C@@H]2CO,-2.23% (inactive),-44.6%,20.2%
COc1ccc(Cl)cc1NC(=O)NC(C)C(C)(C)C (stereo unspecified),-0.51% (inactive),1.25%,0.006%
NN=C(NN=Cc1ccccc1)c1ccccc1,3.05% (inactive),19.4%,-0.189%
Cc1ccc(N2C(=O)SC(N(CC(=O)O)c3ccc(C)cc3)C2=O)cc1 (stereo unspecified),-19.1% (active),-12.3%,8.05%
O=C(C[C@@H]1CC[C@@H]2[C@H](COC[C@H](O)CN2S(=O)(=O)c2ccc(F)cc2)O1)NCc1ccc(Cl)c(Cl)c1,-20.8% (inactive),-43.9%,0.781%
COC(=O)c1cccc(NC(=O)c2cccc(N3C(=O)CCC3=O)c2)c1,0.987% (inactive),9.02%,0.607%
CC1(C)CN(CCc2ccccc2)C(=O)[C@H]1CC(=O)Nc1ccc(Br)cc1,-6.21% (inactive),0.615%,-0.505%
C=CCOC(=O)N1CCC2CC1c1cc(-c3ccc(OC)cc3)ccc12 (stereo unspecified),3.93% (inactive),0.963%,-4.99%
CCOC(=O)c1c(N)sc2c1CCCC2=O,1.16% (inactive),-0.897%,-0.662%
Cc1ccc(CSc2nsc(C)c2C#N)cc1,-24.5% (active),-7.04%,-1.18%
COc1ccccc1NS(=O)(=O)c1ccc(C(=O)N2CCN(c3ccccc3O)CC2)cc1,-1.32% (inactive),-2.56%,-0.007%
COc1ccc(NC(=O)CN(C)C(=O)c2cc(C3CC3)nn2-c2ccccc2)cc1,-22.4% (active),-10.8%,5.24%
COc1cc(CN2CC3(CN(S(=O)(=O)c4cccs4)C3)c3c(n(C)c4cc(OC)ccc34)[C@H]2CO)cc(OC)c1,4.45% (inactive),-5.95%,-2.78%
O=[N+]([O-])c1ccc(N2CCN(c3ccc(O)cc3)CC2)c(Cl)c1,-7.92% (inactive),0.78%,1.58%
COc1ccc(NC(=O)CSc2nc(SC)ns2)c(OC)c1,-4.47% (inactive),-9.82%,2.07%
